{
  "source": "the OligoGym collection",
  "data": [
    {"biological_target": "BCL7A", "assay": "pooled miR-30 sensor sort-seq; sequence = guide strand", "settings": "shRNA", "values": [
      {"sequence": "AACATTTTGATTCTTCTCGAAG", "sensor-assay potency score (higher = more potent)": -1.09},
      {"sequence": "TTTTGCAGTCTTGTCATTCTGC", "sensor-assay potency score (higher = more potent)": 0.59},
      {"sequence": "TACAGCAGCAACACAAATGGAA", "sensor-assay potency score (higher = more potent)": -0.286},
      {"sequence": "TAACACACAACTCAAAGGGAGT", "sensor-assay potency score (higher = more potent)": -1.29},
      {"sequence": "TATCGTTACATAGAGAAGTGGG", "sensor-assay potency score (higher = more potent)": 0.305},
      {"sequence": "TTCAGGAACATTTTGATTCTTC", "sensor-assay potency score (higher = more potent)": -0.0367},
      {"sequence": "TTCTCTGAGCTGTTCATCGAAT", "sensor-assay potency score (higher = more potent)": -0.798},
      {"sequence": "TTTCTCTGAGCTGTTCATCGAA", "sensor-assay potency score (higher = more potent)": -0.326},
      {"sequence": "ATAATGAACATTCCAAACCATG", "sensor-assay potency score (higher = more potent)": -1.57},
      {"sequence": "ATTCTGACCACTGCGATCCTGC", "sensor-assay potency score (higher = more potent)": -0.637},
      {"sequence": "TTGTTTTTGTCATCAACCTTGG", "sensor-assay potency score (higher = more potent)": -0.192},
      {"sequence": "TTGTACAAACCATATCTACTGA", "sensor-assay potency score (higher = more potent)": -0.0617},
      {"sequence": "TTGATATCATCTTTGGCCCGGC", "sensor-assay potency score (higher = more potent)": -0.0024},
      {"sequence": "TACTGCTGTACAACACACCAAA", "sensor-assay potency score (higher = more potent)": -0.883},
      {"sequence": "TTAGAAAATGGAATCCAGCAGA", "sensor-assay potency score (higher = more potent)": -0.0728},
      {"sequence": "TTTAAGACAGAAACCTTTCGGC", "sensor-assay potency score (higher = more potent)": 0.668},
      {"sequence": "TTGAAATTCAGGAACATTTTGA", "sensor-assay potency score (higher = more potent)": -0.466},
      {"sequence": "TTCATCGAATGTTCCATCGAGG", "sensor-assay potency score (higher = more potent)": -0.362},
      {"sequence": "TTGTGGAATGTGTAGCCGCAGC", "sensor-assay potency score (higher = more potent)": -1.01},
      {"sequence": "TAGTAGTTCTGTTCGCACCCAA", "sensor-assay potency score (higher = more potent)": 0.392}
    ]}
  ]
}
